Results filed as inconclusive are left out. Active and inactive are the calls of the source. The calls were made as follows, unless noted: active = hit-call score of the fitted dose curve at least 0.9, where 1 is the maximum; inactive = score below 0.9.
Key:
[1] = target: Glucocorticoid receptor (Homo sapiens) (UniProt P04150); experiment: ATG_GR_TRANS: Attagene TRANS-FACTORIAL HepG2 Assay for human Glucocorticoid Receptor (GR) (AID 2282978; active = hit-call score of the fitted dose curve at least 0.9, where 1 is the maximum;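 also: activators score as hits since higher reporter transcript over DMSO is fitted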); conditions: HepG2 Attagene TRANS GR reporter, mRNA transcription
Glucocorticoid receptor (Homo sapiens), sequence (P04150 whole entry, looked up): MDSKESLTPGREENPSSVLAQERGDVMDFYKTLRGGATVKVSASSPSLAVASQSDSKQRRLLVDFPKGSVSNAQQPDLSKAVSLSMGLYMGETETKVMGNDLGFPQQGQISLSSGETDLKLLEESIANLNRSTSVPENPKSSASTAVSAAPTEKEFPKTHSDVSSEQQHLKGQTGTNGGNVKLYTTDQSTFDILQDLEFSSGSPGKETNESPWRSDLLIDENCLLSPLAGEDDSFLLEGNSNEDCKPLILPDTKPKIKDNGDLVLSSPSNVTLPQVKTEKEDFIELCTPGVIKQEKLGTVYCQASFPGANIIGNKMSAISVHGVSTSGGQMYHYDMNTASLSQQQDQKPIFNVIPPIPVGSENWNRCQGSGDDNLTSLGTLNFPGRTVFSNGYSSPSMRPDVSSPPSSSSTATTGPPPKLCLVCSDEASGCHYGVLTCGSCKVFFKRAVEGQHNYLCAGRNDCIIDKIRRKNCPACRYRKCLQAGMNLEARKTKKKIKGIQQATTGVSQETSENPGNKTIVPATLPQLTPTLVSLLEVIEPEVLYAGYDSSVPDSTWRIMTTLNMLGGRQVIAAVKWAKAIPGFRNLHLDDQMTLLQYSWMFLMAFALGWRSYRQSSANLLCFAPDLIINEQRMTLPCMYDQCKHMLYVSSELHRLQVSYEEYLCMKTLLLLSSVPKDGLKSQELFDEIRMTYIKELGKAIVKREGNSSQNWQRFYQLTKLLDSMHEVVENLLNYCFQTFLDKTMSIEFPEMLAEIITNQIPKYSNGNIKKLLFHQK
In short: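 Multiplexed TRANS reporter system, HepG2; 24 h exposure; RNA → oligo(dT) RT → reporter-specific PCR → 6-FAM primer extension → HpaI cut → CE fluorescence. Gain-of-signal vs DMSO.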

[2] = target: Transcriptional activator Myb (Homo sapiens) (UniProt P10242); experiment: ATG_Myb_CIS: Attagene CIS-FACTORIAL HepG2 Assay for human Myeloblastosis (Myb) Proto-Oncogene Transcription Factor (AID 2282986); conditions: HepG2 Attagene CIS-FACTORIAL Myb reporter transcription; actives raise or lower the signal
Transcriptional activator Myb (Homo sapiens), sequence (P10242 whole entry, looked up): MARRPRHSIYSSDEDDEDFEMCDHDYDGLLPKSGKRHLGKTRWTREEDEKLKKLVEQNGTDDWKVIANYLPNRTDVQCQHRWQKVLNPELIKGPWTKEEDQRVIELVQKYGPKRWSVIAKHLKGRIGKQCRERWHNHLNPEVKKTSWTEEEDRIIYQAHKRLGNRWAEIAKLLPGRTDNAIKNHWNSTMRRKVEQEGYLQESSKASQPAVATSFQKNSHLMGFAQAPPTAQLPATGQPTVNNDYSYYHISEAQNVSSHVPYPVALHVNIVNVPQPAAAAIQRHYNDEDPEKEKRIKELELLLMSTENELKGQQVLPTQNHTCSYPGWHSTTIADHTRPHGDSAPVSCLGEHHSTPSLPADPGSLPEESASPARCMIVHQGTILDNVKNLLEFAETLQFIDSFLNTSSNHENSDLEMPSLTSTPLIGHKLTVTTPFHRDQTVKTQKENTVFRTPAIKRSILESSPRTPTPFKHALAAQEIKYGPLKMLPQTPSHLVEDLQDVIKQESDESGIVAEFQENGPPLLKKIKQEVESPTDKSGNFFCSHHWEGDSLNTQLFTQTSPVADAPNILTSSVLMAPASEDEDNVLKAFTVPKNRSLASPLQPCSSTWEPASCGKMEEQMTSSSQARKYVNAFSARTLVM
In short: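 Endogenous transcription factor activity at a Myb-responsive cis element is reported in human liver HepG2 cells after 24 h chemical treatment. Reporter mRNA is detected by RT-PCR and capillary electrophoresis fluorescence, with DMSO as baseline.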

[3] = target: Nuclear respiratory factor 1 (Homo sapiens) (UniProt Q16656); experiment: ATG_NRF1_CIS: Attagene CIS-FACTORIAL HepG2 Assay for human Nuclear Respiratory Factor 1 (NRF1) Orphan Gene (AID 2282987); conditions: HepG2 NRF1 cis-element reporter, Attagene multiplex; actives raise or lower the signal
Nuclear respiratory factor 1 (Homo sapiens), sequence (Q16656 whole entry, looked up): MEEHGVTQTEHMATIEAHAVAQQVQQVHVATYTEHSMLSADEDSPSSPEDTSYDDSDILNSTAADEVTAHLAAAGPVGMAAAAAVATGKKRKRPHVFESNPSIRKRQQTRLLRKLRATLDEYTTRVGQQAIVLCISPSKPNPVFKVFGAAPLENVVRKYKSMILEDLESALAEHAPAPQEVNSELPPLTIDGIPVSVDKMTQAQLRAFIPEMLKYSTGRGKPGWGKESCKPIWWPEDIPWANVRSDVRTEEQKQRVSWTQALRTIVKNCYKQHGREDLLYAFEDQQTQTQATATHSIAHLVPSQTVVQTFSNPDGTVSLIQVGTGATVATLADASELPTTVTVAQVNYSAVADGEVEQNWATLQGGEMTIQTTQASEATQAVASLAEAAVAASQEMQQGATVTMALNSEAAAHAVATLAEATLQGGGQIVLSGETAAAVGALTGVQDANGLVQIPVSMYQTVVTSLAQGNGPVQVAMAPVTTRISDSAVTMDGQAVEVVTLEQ
In short: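 Human hepatoma HepG2 cells carrying transfected promoter-regulated reporter units were incubated with test chemicals for 24 h. Reporter transcripts were measured by RT-PCR plus capillary electrophoresis, and endpoints derived by bidirectional fitting with DMSO as baseline.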

[4] = ATG_NFI_CIS: Attagene CIS-FACTORIAL HepG2 Assay for human Nuclear Factor I (NFI) (AID 2282989); conditions: HepG2 cis-regulatory reporter, NFI response element transcription; actives raise or lower the signal
In short: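 After transient transfection of HepG2 with cis-promoter reporter constructs and 24 h dosing, RNA is reverse-transcribed, amplified, 6-FAM end-labelled and HpaI-digested before capillary analysis. Bidirectional curve fitting against DMSO.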

[5] = target: Myc proto-oncogene protein (Homo sapiens) (UniProt P01106); experiment: ATG_Myc_CIS: Attagene CIS-FACTORIAL HepG2 Assay for human Myelocytomatosis (Myc) Proto-Oncogene Transcription Factor (AID 2282990); conditions: HepG2, Attagene cis-reporter transcription factor activity; actives raise or lower the signal
Myc proto-oncogene protein (Homo sapiens), sequence (P01106 whole entry, looked up): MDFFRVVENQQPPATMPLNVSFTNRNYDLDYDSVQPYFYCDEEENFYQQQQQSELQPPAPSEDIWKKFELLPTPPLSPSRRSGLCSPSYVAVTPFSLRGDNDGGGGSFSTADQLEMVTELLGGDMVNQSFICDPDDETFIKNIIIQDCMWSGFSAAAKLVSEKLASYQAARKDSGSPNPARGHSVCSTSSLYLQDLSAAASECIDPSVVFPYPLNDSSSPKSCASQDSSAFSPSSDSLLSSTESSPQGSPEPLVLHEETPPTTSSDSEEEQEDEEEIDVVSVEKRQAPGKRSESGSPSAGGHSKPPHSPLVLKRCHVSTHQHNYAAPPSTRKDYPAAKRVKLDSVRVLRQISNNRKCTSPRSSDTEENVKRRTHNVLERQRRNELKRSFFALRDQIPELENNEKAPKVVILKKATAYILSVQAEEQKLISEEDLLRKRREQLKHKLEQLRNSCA
In short: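 Cells of the HepG2 human liver line bear multiple cis-driven reporter transcription units. Reporter mRNA after 24 h exposure is reverse-transcribed, amplified, labelled and resolved by capillary electrophoresis, with gain- or loss-of-signal fitting relative to DMSO.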

[6] = ATG_NF_kB_CIS: Attagene CIS-FACTORIAL HepG2 Assay for human Nuclear Factor Kappa B (NF-kB) (AID 2282991); conditions: HepG2 Attagene cis-factorial NF-kB reporter mRNA; actives raise or lower the signal
In short: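 Multiplexed cis-reporter assay in transiently transfected HepG2. 24 h treatment; RNA isolated, RT-PCR, labelled fragments resolved by CE. DMSO baseline.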

[7] = ATG_NRF2_ARE_CIS: Attagene CIS-FACTORIAL HepG2 Assay for human Nuclear Factor Erythroid 2 Related Factor 2 (NFR2) response to Antioxidant Response Elements (ARE) (AID 2282992); conditions: HepG2 Attagene ARE/NRF2 reporter, transcription factor activity; actives raise or lower the signal
In short: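 Endogenous transcription factor activity in human liver HepG2 cells is tracked via a cis-element-driven reporter within a multiplexed set. mRNA induction is read by RT-PCR and capillary electrophoresis after 24 h, with DMSO as baseline.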

[8] = ATG_Oct_MLP_CIS: Attagene CIS-FACTORIAL HepG2 Assay for human Octamer-Binding Transcription Factor (Oct) (AID 2282993); conditions: HepG2 Attagene cis-factorial Oct reporter, mRNA; actives raise or lower the signal
In short: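 Cells of the HepG2 line express promoter-controlled reporter sequences whose mRNA levels, after 24 h treatment, are measured by RT-PCR and capillary electrophoresis. Increases and decreases are scored relative to DMSO.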

[9] = target: Cellular tumor antigen p53 (Homo sapiens) (UniProt P04637); experiment: ATG_p53_CIS: Attagene CIS-FACTORIAL HepG2 Assay for human p53 Transcription Factor (AID 2282994); conditions: HepG2 p53 cis-element reporter, Attagene mRNA; actives raise or lower the signal
Cellular tumor antigen p53 (Homo sapiens), sequence (P04637 whole entry, looked up, the tested form may be a part): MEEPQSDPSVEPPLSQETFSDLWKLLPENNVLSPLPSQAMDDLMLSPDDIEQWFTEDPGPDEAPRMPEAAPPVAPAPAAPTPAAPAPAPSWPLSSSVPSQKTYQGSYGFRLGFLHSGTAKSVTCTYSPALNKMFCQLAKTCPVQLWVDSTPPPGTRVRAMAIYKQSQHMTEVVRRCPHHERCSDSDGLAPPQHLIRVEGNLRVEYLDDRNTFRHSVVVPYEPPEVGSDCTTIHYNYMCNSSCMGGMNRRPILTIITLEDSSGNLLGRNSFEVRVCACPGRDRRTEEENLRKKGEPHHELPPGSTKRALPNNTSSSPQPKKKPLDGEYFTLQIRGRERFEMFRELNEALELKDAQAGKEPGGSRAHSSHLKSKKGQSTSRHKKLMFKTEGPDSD
In short: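 Steps: transfect HepG2 with multiplexed cis reporter constructs; dose chemicals 24 h; extract RNA, reverse-transcribe, PCR-amplify reporter sequences; FAM-label, HpaI-digest, resolve fragments by CE. Activity fitted both directions relative to DMSO.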

[10] = BSK_3C_TissueFactor: BioMAP Diversity Plus: 3C Assay for Tissue Factor Biomarker Activity (AID 2282997); conditions: BioMAP 3C HUVEC, tissue factor biomarker readout; actives raise or lower the signal
In short: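 In this endothelial system, HUVEC are treated for 24 h and Tissue Factor is assessed by ELISA, normalised to DMSO.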

[11] = BSK_3C_uPAR: BioMAP Diversity Plus: 3C Assay for Urokinase-type plasminogen activator receptor (uPAR) Biomarker Activity (AID 2282998); conditions: BioMAP 3C HUVEC, uPAR biomarker ELISA; actives raise or lower the signal
In short: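 Endothelial primary cells of human umbilical vein origin received test chemical; 24 h later uPAR was assayed by ELISA. Fitting was bidirectional, DMSO as negative control.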

[12] = BSK_3C_VCAM1: BioMAP Diversity Plus: 3C Assay for Vascular cell adhesion molecule 1 (VCAM1) Biomarker Activity (AID 2282999); conditions: BioMAP 3C HUVEC, VCAM1 ELISA, cytokine-stimulated; actives raise or lower the signal
In short: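 Activity fitted in both directions relative to DMSO, with ELISA measurement of the surface marker on primary HUVEC (3C) at 24 h post-treatment; parallel SRB staining (0.1% SRB, TCA-fixed, 560 nm) flagged overt cytotoxicity.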

[13] = target: Hepatocyte nuclear factor 4-alpha (Homo sapiens) (UniProt P41235); experiment: ATG_HNF4a_TRANS: Attagene TRANS-FACTORIAL HepG2 Assay for human Hepatocyte Nuclear Factor 4 alpha (HNF4a) (AID 2282982; active = hit-call score of the fitted dose curve at least 0.9, where 1 is the maximum); conditions: HepG2 HNF4a transactivation reporter, mRNA readout
Hepatocyte nuclear factor 4-alpha (Homo sapiens), sequence (P41235 whole entry, looked up, the tested form may be a part): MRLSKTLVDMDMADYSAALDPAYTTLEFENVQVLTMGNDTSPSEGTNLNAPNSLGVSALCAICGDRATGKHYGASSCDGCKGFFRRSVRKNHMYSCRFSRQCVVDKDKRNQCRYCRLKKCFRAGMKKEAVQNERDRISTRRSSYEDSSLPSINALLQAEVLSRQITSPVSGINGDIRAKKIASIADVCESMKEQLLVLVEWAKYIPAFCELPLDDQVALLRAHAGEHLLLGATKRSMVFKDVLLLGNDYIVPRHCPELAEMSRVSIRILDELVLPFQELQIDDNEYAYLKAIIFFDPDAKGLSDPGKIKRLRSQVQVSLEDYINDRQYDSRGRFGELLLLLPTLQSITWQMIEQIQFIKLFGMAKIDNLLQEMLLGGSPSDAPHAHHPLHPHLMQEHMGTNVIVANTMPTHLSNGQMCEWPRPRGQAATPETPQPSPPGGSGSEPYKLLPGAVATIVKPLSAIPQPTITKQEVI
In short: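 Activity of an exogenous HNF4a–Gal4 fusion scored as induced GAL4-UAS reporter transcripts after 24 h chemical exposure of transfected human HepG2 cells. Read-out via RT-PCR with 6-FAM labelling and capillary electrophoresis; rise over DMSO baseline.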

[14] = target: human Peroxisome Proliferator-activated Receptor alpha (PPARa), PPARA (gene 5465) (UniProt Q07869); experiment: ATG_PPARa_TRANS: Attagene TRANS-FACTORIAL HepG2 Assay for human Peroxisome Proliferator-activated Receptor alpha (PPARa) (AID 2283001; active = hit-call score of the fitted dose curve at least 0.9, where 1 is the maximum)
human Peroxisome Proliferator-activated Receptor alpha (PPARa), PPARA (gene 5465), sequence (Q07869 whole entry, looked up, the tested form may be a part): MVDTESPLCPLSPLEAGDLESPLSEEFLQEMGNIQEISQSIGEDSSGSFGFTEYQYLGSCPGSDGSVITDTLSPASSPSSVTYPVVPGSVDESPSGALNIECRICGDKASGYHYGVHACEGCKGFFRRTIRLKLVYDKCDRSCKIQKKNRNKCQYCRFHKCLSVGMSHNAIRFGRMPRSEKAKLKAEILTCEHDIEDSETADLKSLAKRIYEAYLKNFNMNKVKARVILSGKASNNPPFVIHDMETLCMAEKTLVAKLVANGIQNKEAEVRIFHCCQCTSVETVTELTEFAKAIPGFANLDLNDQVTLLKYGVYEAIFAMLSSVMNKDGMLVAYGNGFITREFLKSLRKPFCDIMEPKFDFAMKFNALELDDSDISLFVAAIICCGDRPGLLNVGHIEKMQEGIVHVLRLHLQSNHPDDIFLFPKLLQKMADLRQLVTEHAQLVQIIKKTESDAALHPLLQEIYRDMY
In short: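 Reporter transcripts quantified by RT-PCR plus capillary electrophoresis after 24 h treatment, fitted upward relative to DMSO. Cells: human HepG2 transiently carrying multiple GAL4-UAS reporter units driven by NR-Gal4 chimeras.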

[15] = ATG_M_32_TRANS: Attagene TRANS-FACTORIAL HepG2 Assay for M32 Transcription Factor (Internal Marker) (AID 2282984; active = hit-call score of the fitted dose curve at least 0.9, where 1 is the maximum;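 also: transcript level of a background control reporter unit measured by RT-PCR and capillary electrophoresis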); conditions: HepG2 Attagene TRANS M32 internal marker reporter
In short: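 Internal background reporter in transfected HepG2: after 24 h chemical exposure, RNA reverse-transcribed, reporter cDNA amplified, fluorescently labelled and HpaI-cut, then sized by capillary electrophoresis. Gain of signal fitted against DMSO control.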

[16] = ATG_M_06_TRANS: Attagene TRANS-FACTORIAL HepG2 Assay for M06 Transcription Factor (Internal Marker) (AID 2282983; active = hit-call score of the fitted dose curve at least 0.9, where 1 is the maximum;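 also: reporter transcript level by RT-PCR then capillary electrophoresis fluorescence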); conditions: HepG2 Attagene TRANS M06 internal marker reporter
In short: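 Multi-reporter-transfected HepG2, 24 h treatment; reporter transcripts quantified via RT-PCR, primer-extension labelling and CE. DMSO-normalized gain-of-signal fit.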

[17] = target: Nuclear receptor subfamily 4 group A member 2 (Homo sapiens) (UniProt P43354); experiment: ATG_NURR1_TRANS: Attagene TRANS-FACTORIAL HepG2 Assay for human Nuclear Receptor Related Protein 1 (NURR1) (AID 2282985; active = hit-call score of the fitted dose curve at least 0.9, where 1 is the maximum); conditions: HepG2 Attagene TRANS reporter, mRNA readout
Nuclear receptor subfamily 4 group A member 2 (Homo sapiens), sequence (P43354 whole entry, looked up, the tested form may be a part): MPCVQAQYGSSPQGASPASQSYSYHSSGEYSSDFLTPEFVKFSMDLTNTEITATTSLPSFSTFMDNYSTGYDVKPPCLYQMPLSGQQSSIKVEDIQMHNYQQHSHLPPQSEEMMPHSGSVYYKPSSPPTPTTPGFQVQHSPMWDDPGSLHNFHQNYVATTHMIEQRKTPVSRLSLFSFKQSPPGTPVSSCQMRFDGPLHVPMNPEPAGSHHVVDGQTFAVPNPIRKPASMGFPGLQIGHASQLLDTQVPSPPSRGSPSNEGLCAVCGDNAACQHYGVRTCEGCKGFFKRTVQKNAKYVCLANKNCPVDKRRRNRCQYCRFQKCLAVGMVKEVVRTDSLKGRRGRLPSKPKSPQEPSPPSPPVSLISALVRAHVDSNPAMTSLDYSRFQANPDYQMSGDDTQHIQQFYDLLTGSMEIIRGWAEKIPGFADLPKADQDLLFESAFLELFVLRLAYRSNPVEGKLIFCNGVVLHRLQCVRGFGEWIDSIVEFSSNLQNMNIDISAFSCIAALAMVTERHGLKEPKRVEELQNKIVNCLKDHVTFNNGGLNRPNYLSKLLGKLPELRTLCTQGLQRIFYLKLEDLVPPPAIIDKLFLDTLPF
In short: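 Reporter transcript induction, measured by RT-PCR with fluorescent labelling, HpaI digestion and capillary electrophoresis, after 24 hr dosing of human HepG2 cells transiently expressing an exogenous NR-Gal4 fusion with GAL4-UAS-driven reporters; DMSO as baseline.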

[18] = BSK_4H_Eotaxin3: BioMAP Diversity Plus: 4H Assay for Eotaxin 3 Biomarker Activity (AID 2283000); conditions: primary human endothelial cells (HUVEC); actives raise or lower the signal
In short: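 ELISA quantitation of CCL26 (Eotaxin-3) protein from chemically dosed human vascular endothelial cells at 24 h; increases and decreases both scored relative to DMSO-treated baseline.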

[19] = target: Bile acid receptor (Homo sapiens) (UniProt Q96RI1); experiment: ATG_FXR_TRANS: Attagene TRANS-FACTORIAL HepG2 Assay for Farnesoid X Receptor (FXR) (AID 2282979; active = hit-call score of the fitted dose curve at least 0.9, where 1 is the maximum;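 also: hits raise reporter mRNA above DMSO so AC50 marks FXR activation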); conditions: HepG2 Attagene TRANS FXR-GAL4 reporter transcription
Bile acid receptor (Homo sapiens), sequence (Q96RI1 whole entry, looked up, the tested form may be a part): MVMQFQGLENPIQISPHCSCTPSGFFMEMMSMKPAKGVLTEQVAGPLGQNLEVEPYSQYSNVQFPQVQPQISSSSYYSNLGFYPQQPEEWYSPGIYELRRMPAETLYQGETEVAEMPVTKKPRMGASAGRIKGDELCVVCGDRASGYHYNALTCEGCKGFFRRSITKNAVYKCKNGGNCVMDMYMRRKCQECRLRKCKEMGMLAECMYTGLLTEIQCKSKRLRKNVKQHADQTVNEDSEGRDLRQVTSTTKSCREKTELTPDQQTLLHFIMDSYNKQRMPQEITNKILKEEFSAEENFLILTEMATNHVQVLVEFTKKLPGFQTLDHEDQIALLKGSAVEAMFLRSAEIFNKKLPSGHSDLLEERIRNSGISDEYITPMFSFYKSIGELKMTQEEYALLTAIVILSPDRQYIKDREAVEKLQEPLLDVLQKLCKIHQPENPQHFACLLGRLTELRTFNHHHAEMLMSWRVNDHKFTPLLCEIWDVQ
In short: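 After 24 h chemical treatment of transfected HepG2 cells, GAL4-UAS reporter transcripts driven by an exogenous FXR-GAL4 fusion were measured by RT-PCR and capillary electrophoresis. Increases over DMSO were fitted.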

[20] = target: Oxysterols receptor LXR-beta (Homo sapiens) (UniProt P55055); experiment: ATG_LXRb_TRANS: Attagene TRANS-FACTORIAL HepG2 Assay for human Liver X Receptor beta (LXRb) (AID 2282981; active = hit-call score of the fitted dose curve at least 0.9, where 1 is the maximum); conditions: HepG2 Attagene TRANS GAL4-LXRb reporter, mRNA
In short: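 After 24 h chemical treatment of transfected HepG2 cells carrying exogenous NR-Gal4 chimeras, reporter mRNA was quantified by fluorescent RT-PCR and capillary electrophoresis; activity taken as increase over DMSO controls.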

Measured: AC50

CC(C)CC(C)(O)C#CC(C)(O)CC(C)C (stereo not drawn)
not listed: [13] | [14] | [15] | [16] | [17] | [18] | [19] | [20]
inactive: all other assays above

CCCCCCCCO
not listed: [6] | [12] | [15] | [16] | [17] | [18] | [19] | [20]
inactive: all other assays above

CC/C(=C\C(=N/O)C(N)=O)C(C)[N+](=O)[O-] (stereo not drawn)
inactive: [1] | [15] | [2] | [3] | [4] | [5] | [8] | [10] | [11] | [14]
active: [7] 38.7 µM | [12] 20 µM

O=C1CCC(N2C(=O)c3ccccc3C2=O)C(=O)N1 (stereo not drawn)
not listed: [13] | [14] | [19] | [20]
inactive: all other assays above

Cc1c(-c2cccnc2)c2ccccc2n1CCCCC(=O)O
active: [6] 100 µM
not listed: [1] | [13] | [15] | [16] | [17]
inactive: all other assays above

O=C(O)c1cccc(Oc2ccccc2)c1
not listed: [12] | [13] | [15] | [17] | [18] | [19] | [20]
inactive: all other assays above

CCCCCCc1ccc(O)cc1O
active: [7] 24.3 µM | [8] 50.9 µM | [10] 33.8 µM | [11] 31.8 µM | [18] 32.2 µM
inactive: [1] | [16] | [17] | [2] | [3] | [4] | [5] | [14]

Fc1ccccc1[C@@H](F)COC1CCC(Nc2ncnc3[nH]ncc23)CC1 (stereo partly drawn)
active: [19] 25.6 µM | [3] 9.56 µM | [5] 25.4 µM | [7] 6.77 µM | [10] 35.2 µM | [11] 15.2 µM | [18] 23.6 µM
not listed: [1] | [12] | [14] | [16] | [20]
inactive: all other assays above

CC1(C)C(=O)N(Br)C(=O)N1Br
active: [7] 52.4 µM
not listed: [1] | [6] | [14] | [15] | [20]
inactive: all other assays above
